A selection: hits, their analogues and other compounds. The true share with any hit is near 6%.
DRD3 agonist = D3 dopamine receptor (human) agonism | max activation, % | 0.58% of 410,000 active | P35462 | D3R DiscoveRx beta-arrestin cells, luminescence, 90 min; in the data active = max activation above about 30%; also: 0% is about no effect
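Agonist mode: compounds and dopamine controls were applied to plated cells for 90 min at 37 degrees C after an overnight attachment at 1500 cells/well. Luminescent read-out followed 30 - 60 minutes at room temperature with DiscoveRx detection reagent.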
D1 PAM = human D1 dopamine receptor positive modulation | P21728 | AID 504651 | 0.036% of 360,000 active | potentiation, % at 10 µM | HEK293 TREx D1 cells, calcium flux, dopamine EC20 potentiation; in the data active = potentiation above about 30%; also: 0% is about no effect
Target sequence (P21728 whole entry, looked up): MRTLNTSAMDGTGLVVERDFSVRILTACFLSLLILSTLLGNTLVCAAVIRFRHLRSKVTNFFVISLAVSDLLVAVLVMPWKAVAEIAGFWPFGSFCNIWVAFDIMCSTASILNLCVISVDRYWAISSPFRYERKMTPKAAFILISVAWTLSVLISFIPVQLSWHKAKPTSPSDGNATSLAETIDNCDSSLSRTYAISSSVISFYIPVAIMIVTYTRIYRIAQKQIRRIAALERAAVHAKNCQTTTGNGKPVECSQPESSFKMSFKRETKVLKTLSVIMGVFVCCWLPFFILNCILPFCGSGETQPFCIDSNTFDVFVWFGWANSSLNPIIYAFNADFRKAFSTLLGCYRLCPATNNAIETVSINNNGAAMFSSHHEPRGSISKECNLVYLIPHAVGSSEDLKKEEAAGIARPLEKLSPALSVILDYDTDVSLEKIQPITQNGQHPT
D1 ag = activates the human D1 dopamine receptor; P21728; HEK293 T-REx D1 cells, calcium flux, agonist mode; activation, % at 2 µM; 1% of 360,000 active; AID 504660; in the data active = activation above about 30%; also: 0% is about no effect
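Agonism was scored from calcium flux recorded over 180 s (1 read/s) after pintool compound addition, following a 10-cycle baseline. Cells were inducible force-coupled HEK293 TREx D1, plated overnight at 30 C and loaded with no-wash calcium dye.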
D3 antag = antagonists of human D3 dopamine receptor | P35462 | D3R cells, DiscoveRx beta-arrestin luminescence, antagonist mode; stronger effect = lower value | max response, negative = inhibition, % | 2.5% of 360,000 active | AID 652054; in the data active = max response below about -50%; inconclusive = no clear call, values can overlap the other calls; also: % is scaled to controls: 0 for no effect and ±100 for the full control effect
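Cells expressing the human receptor were seeded at 1500 cells/well, incubated overnight at 37 degrees C in 5% CO2, then exposed to library compounds with dopamine controls for 90 minutes at 37 degrees C before luminescent detection.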
D1 antagonist = antagonists of human D1 dopamine receptor; P21728; HEK293 TREx D1 cells, calcium flux, dopamine EC80; stronger effect = lower value; 3.2% of 360,000 active; activity change, negative = inhibition, % at 10 µM; AID 504652; in the data active = activity change below about -30%; also: % is scaled to controls: 0 for no effect and ±100 for the full control effect
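HEK293 T-REx cells expressing inducible, force-coupled D1 receptor; no-wash Ca dye, 30–90 min RT. Cmpd → 180 s read at 1 Hz → EC80 DA → 180 s read.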
* marks the source's active call; other numbers are inactive results; ? = inconclusive; . = no result shown.

SMILES	DRD3 agonist	D1 PAM	D1 ag	D3 antag	D1 antagonist
O=C(NNC(=O)c1ccc(NC(=O)c2ccccc2)cc1)c1ccc(F)cc1	3	-3	4	-6	-67*
CC(C)(c1ccccc1)c1ccc(OCCn2cnc3ccccc3c2=O)cc1	8	6	33*	18	5
O=C(NNC(=O)c1ccc2c(=O)n3c(nc2c1)CCC3)c1ccc(Cl)cc1	-4	-1	3	0	-14
O=C(COc1ccc2c3c(c(=O)oc2c1)CCCC3)NCCN1CCOCC1	-4	-3	2	-4	-12
O=C1S/C(=C\c2ccc(N3CCOCC3)o2)C(=O)N1Cc1c(F)cccc1Cl	-8	-14	62*	-16	27
C=CCc1ccccc1OCC(O)CN1CCN(c2ccc(C)cc2)CC1 (stereo not given)	-30	-12	1	-59*	-50*
Cc1ccc(/C=C/C(=O)Nc2nn[nH]n2)o1	1	-3	3	0	-1
Cc1ccc(C)c(OCCCC(=O)O)c1	1	1	2	-19	-7
CC(=O)OCCCNc1cc(Sc2ccc(Cl)cc2)c2nonc2c1[N+](=O)[O-]	-18	-7	2	-118*	-5
CN(C)/N=C/c1cc([N+](=O)[O-])ccc1O	-12	-4	5	-61*	10
COc1ccc2cc3cc(C(=O)Nc4ccccc4N4CCN(C)CC4)oc3nc2c1	2	-10	3	?	-41*
CC/C(=N/Nc1cccc(Cl)c1)c1cnnc(SC)n1	-17	-10	1	-25	-37*
COc1cccc(C(C(=O)NC2CCCC2)N(C(=O)CNC(=O)c2ccco2)c2cccnc2)c1 (stereo not given)	3	-11	-1	7	-10
CC(=O)NC(c1ccc(F)c(F)c1)c1nc(-c2cccs2)cs1 (stereo not given)	10	.	.	8	.
O=C(Cn1cncn1)c1ccc(Cl)cc1	2	-6	1	-80*	8
COc1ccccc1-c1noc(-c2ccc(N(C)Cc3ccccc3)c([N+](=O)[O-])c2)n1	5	0	4	.	10
CC(CN(C)Cc1ccccc1)OC(=O)c1ccc(F)cc1 (stereo not given)	-13	8	2	-69*	17
Cc1cccc(C)c1-n1nnnc1C(c1cccs1)N1CCN(C/C=C/c2ccccc2)CC1 (stereo not given)	-20	.	.	-84*	.
O=C(Nc1nc(-c2ccccc2)c(-c2ccccc2)o1)c1ccc(F)cc1	-28	5	3	-100*	2
CCOc1ccccc1NC(=O)Cn1c(=O)n(-c2ccc(F)cc2)c(=O)c2c3c(sc21)CN(C(C)=O)CC3	-4	-6	1	.	18
COc1ccccc1CNCc1ccc(OC)c2ccccc12	-3	.	.	-13	.
CC(C)(C)OC(=O)NCC(=O)NNC(=O)c1nc2ccccc2[nH]1	.	-4	0	.	2
O=C(Cn1cnc2c(nc3n2CCCCC3)c1=O)Nc1ccc(F)cc1	-9	8	2	.	15
CCCC[C@]12Cc3cc(C#N)ccc3C(O1)c1c(cc(C)n(Cc3ccccc3)c1=O)O2	.	0	0	.	8
CCC(=O)NCCn1ccc2ccccc21	3	7	-1	-2	-17
SMILES	DRD3 agonist	D1 PAM	D1 ag	D3 antag	D1 antagonist
C/C(=N\NC(=O)c1ccn(C)n1)c1cccc(NC(=O)c2ccncc2)c1	0	1	0	-7	-47*
CCOC(=O)c1oc2cc(O)ccc2c(=O)c1-c1ccccc1OC	-15	-8	3	-61*	5
COc1cc(CNC2CCC(C)C2)cc(OC)c1 (stereo not given)	-14	0	1	-12	-48*
CCOc1cc(/C=C2\N=C(SC(C)C(N)=O)N(c3ccc(OC(F)F)cc3)C2=O)ccc1O (stereo not given)	-13	-6	47*	-57*	14
O=C1NC[C@H](CCCCN2C[C@H](Cc3ccc(O)cc3)N(Cc3ccccc3)C(=O)C2=O)N(CCc2ccc(O)cc2)C1=O	37*	.	.	-27	.
Cc1ccc(C(=O)Nc2nc(-c3ccccn3)cs2)cc1S(=O)(=O)N1CCOCC1	14	3	0	39	-13
O=[N+]([O-])c1cc(S(=O)(=O)N2CCCC2)ccc1OCCOc1ccccc1	-8	.	35*	-16	-11
CCN1CCCC1CNC(=O)c1cc(S(=O)(=O)CC)ccc1OC (stereo not given)	-24	.	.	.	.
N[C@H]1C(O)O[C@H](CO)[C@@H](O)[C@@H]1O (stereo not given in full)	5	-1	0	2	6
COc1ccc(CN2CCN(C(=O)c3ccc(-c4ccccc4)cc3)CC2)c(OC)c1OC	6	-1	-3	9	7
CCOc1ccc(-n2ccnc2SCC(=O)Nc2nc3ccc(C)cc3s2)cc1	2	-1	0	.	17
COC(=O)c1[nH]c2ccccc2c1NC(=O)CCN1CCSCC1	1	-2	3	-57*	-5
O=C(NNC(=O)c1cccc(S(=O)(=O)Nc2ccccc2F)c1)c1ccncc1	-7	.	.	0	.
COc1ccc(-c2nc3cccc(C)n3c2NCc2ccco2)cc1OC	6	-8	0	-52*	-31*
Cc1ccc(C)c(C(=O)NCCN(C)C)c1	-2	-5	4	11	-20
Cc1cc(N2CCC(C(=O)Nc3ccc(F)cc3F)CC2)n2nc(C)c(-c3ccc(Cl)cc3)c2n1	7	-1	2	.	-2
Cc1onc(-c2c(F)cccc2Cl)c1C(=O)c1ccccc1O	22	-11	9	5	-41*
CCN1CCCC1CNC(=O)c1cc2ccc(OC)cc2[nH]1 (stereo not given)	-8	4	1	-15	4
O=C(Nc1nccs1)c1ccc(N2CCOCC2)c([N+](=O)[O-])c1	-10	1	4	-5	-19
Cc1nc2cccnc2n1-c1cccc(C(=O)NCCN(C)C)c1	6	-3	-1	.	3
O=c1[nH]c(C(Cl)(Cl)Cl)nc2ccc3ccccc3c12	1	.	8	-16	-3
O=C(NCCc1ccc(C(F)(F)F)cc1)C1CCC(=O)N(CCCc2ccccc2)C1 (stereo not given)	-7	1	6	-2	-18
CCCCn1c(SCC(=O)Nc2nnc(C(C)C)s2)nc2c1c(=O)n(C)c(=O)n2C	41*	-1	1	4	8
O=c1oc2cc(O)ccc2cc1-c1nnc(Nc2ccccc2F)s1	12	16	405*	.	-4
CC(=O)Oc1c(Cl)cc(Cl)cc1/C=C/c1ccc2ccccc2n1	39*	1	6	39	12

Assay outcomes from PubChem BioAssay.
